In PubChem BioAssay AID1159580 (chemical genetic matrix, 2015):
“And” between values parts separate entries of the source, which are not always exact repeats. Equal entries are not always repeated. About 2,000 (36%) of roughly 5,500 compounds were called active. Another 18% or so got no clear call; they are omitted. Rule as the data show it: active = normalized growth mostly below about 0.91 (no sharp cut-off); inconclusive = no clear call, values can overlap the other calls; inactive = mostly above about 0.92. The list shows a part of the results.

Assay: chemical genetic growth profiling, strain panel (AID 1159580);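 also: tested at 20 µM; growth read once vehicle control cultures reached saturation at 30 °C; 1 = growth at the plate median or of vehicle wells; lower values mean less growth of the strain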
Conditions: S. cerevisiae deletion strains, growth OD

Compound: C=CC(C)(O)CC/C=C(\C)CCC=C(C)C (configuration not stated)
- normalized growth (locus YAL013W, strain DEP1, stronger effect = lower value): 0.947 (inactive)
- normalized growth (locus YAL021C, strain ccr4, stronger effect = lower value): 0.913 (inactive)
- normalized growth (locus YAL026C, strain drs2, stronger effect = lower value): 0.958 (inactive)
- normalized growth (locus YAL030W, strain snc1, stronger effect = lower value): 0.986 (inactive)
- normalized growth (locus YBL061C, strain skt5, stronger effect = lower value): 0.951 (inactive)
- normalized growth (locus YBR009C, strain hhf1, stronger effect = lower value): 0.923 (inactive)
- normalized growth (locus YBR021W, strain FUR4, stronger effect = lower value): 0.863 (inactive)
- normalized growth (locus YBR023C, strain chs3, stronger effect = lower value): 0.938 (inactive)
- normalized growth (locus YBR171W, strain sec66, stronger effect = lower value): 0.965 (inactive)
- normalized growth (locus YBR229C, strain ROT2, stronger effect = lower value): 0.999 (inactive)
- normalized growth (locus YBR231C, strain swc5, stronger effect = lower value): 0.98 (inactive)
- normalized growth (locus YCL011C, strain gbp2, stronger effect = lower value): 0.949 (inactive)
- normalized growth (locus YCL016C, strain dcc1, stronger effect = lower value): 0.965 (inactive)
- normalized growth (locus YCL029C, strain bik1, stronger effect = lower value): 0.993 (inactive)
- normalized growth (locus YCL061C, strain MRC1, stronger effect = lower value): 0.969 (inactive)
- normalized growth (locus YCL069W, strain vba3, stronger effect = lower value): 0.968 (inactive)
- normalized growth (locus YCR088W, strain abp1, stronger effect = lower value): 0.975 (inactive)
- normalized growth (locus YDL005C, strain med2, stronger effect = lower value): 0.956 (inactive)
- normalized growth (locus YDL035C, strain GPR1, stronger effect = lower value): 0.956 (inactive)
- normalized growth (locus YDL040C, strain nat1, stronger effect = lower value): 0.982 (inactive)
- normalized growth (locus YDL074C, strain BRE1, stronger effect = lower value): 0.886 (inactive)
- normalized growth (locus YDL101C, strain DUN1, stronger effect = lower value): 0.958 (inactive)
- normalized growth (locus YDL185W, strain tfp1, stronger effect = lower value): 1.02 (inactive)
- normalized growth (locus YDL192W, strain arf1, stronger effect = lower value): 0.952 (inactive)
- normalized growth (locus YDR001C, strain nth1, stronger effect = lower value): 0.98 (inactive)
- normalized growth (locus YDR069C, strain doa4, stronger effect = lower value): 0.946 (inactive)
- normalized growth (locus YDR101C, strain arx1, stronger effect = lower value): 0.992 (inactive)
- normalized growth (locus YDR137W, strain rgp1, stronger effect = lower value): 0.916 (inactive)
- normalized growth (locus YDR159W, strain sac3, stronger effect = lower value): 0.862 (inactive)
- normalized growth (locus YDR162C, strain NBP2, stronger effect = lower value): 0.92 (inactive)
- normalized growth (locus YDR195W, strain ref2): 0.662 (active)
- normalized growth (locus YDR297W, strain sur2, stronger effect = lower value): 0.974 (inactive)
- normalized growth (locus YDR318W, strain mcm21, stronger effect = lower value): 0.99 (inactive)
- normalized growth (locus YDR334W, strain swr1, stronger effect = lower value): 0.944 (inactive)
- normalized growth (locus YDR335W, strain msn5, stronger effect = lower value): 0.979 (inactive)
- normalized growth (locus YDR388W, stronger effect = lower value): 0.985 (inactive)
- normalized growth (locus YDR392W, strain spt3, stronger effect = lower value): 0.454 (active)
- normalized growth (locus YDR502C, strain sam2, stronger effect = lower value): 0.978 (inactive)
- normalized growth (locus YEL003W, strain gim4, stronger effect = lower value): 0.983 (inactive)
- normalized growth (locus YEL037C, strain rad23, stronger effect = lower value): 0.964 (inactive)
- normalized growth (locus YEL061C, strain CIN8 (second series), stronger effect = lower value): 0.978 (inactive)
- normalized growth (locus YEL061C, strain CIN8, stronger effect = lower value): 0.937 (inactive)
- normalized growth (locus YER015W, strain faa2, stronger effect = lower value): 0.974 (inactive)
- normalized growth (locus YER016W, strain bim1, stronger effect = lower value): 0.988 (inactive)
- normalized growth (locus YER110C, stronger effect = lower value): 1.01 (inactive)
- normalized growth (locus YER111C, strain swi4, stronger effect = lower value): 0.947 (inactive)
- normalized growth (locus YER155C, strain BEM2 (second series), stronger effect = lower value): 0.777 (active)
- normalized growth (locus YER155C, strain BEM2, stronger effect = lower value): 0.807 (active)
- normalized growth (locus YER167W, strain BCK2, stronger effect = lower value): 0.944 (inactive)
- normalized growth (locus YFR010W, strain ubp6, stronger effect = lower value): 0.903 (inactive)
- normalized growth (locus YGL078C, strain dbp3, stronger effect = lower value): 0.988 (inactive)
- normalized growth (locus YGL086W, strain mad1, stronger effect = lower value): 0.981 (inactive)
- normalized growth (locus YGL167C, strain pmr1, stronger effect = lower value): 0.984 (inactive)
- normalized growth (locus YGL173C, strain kem1, stronger effect = lower value): 0.965 (inactive)
- normalized growth (locus YGL227W, strain vid30, stronger effect = lower value): 0.979 (inactive)
- normalized growth (locus YGL240W, strain doc1, stronger effect = lower value): 0.964 (inactive)
- normalized growth (locus YGL248W, strain PDE1, stronger effect = lower value): 0.931 (inactive)
- normalized growth (locus YGL253W, strain hxk2, stronger effect = lower value): 0.984 (inactive)
- normalized growth (locus YGR135W, strain pre9, stronger effect = lower value): 0.967 (inactive)
- normalized growth (locus YGR252W, strain gcn5, stronger effect = lower value): 1.03 (inactive)
- normalized growth (locus YHR013C, strain ard1, stronger effect = lower value): 0.964 (inactive)
- normalized growth (locus YHR027C, strain rpn1, stronger effect = lower value): 0.978 (inactive)
- normalized growth (locus YHR030C, strain SLT2, stronger effect = lower value): 0.955 (inactive) and 0.825 (active)
- normalized growth (locus YHR079C, strain IRE1 (second series), stronger effect = lower value): 0.999 (inactive)
- normalized growth (locus YHR079C, strain IRE1, stronger effect = lower value): 0.81 (active)
- normalized growth (locus YHR094C, strain hxt1, stronger effect = lower value): 1.02 (inactive)
- normalized growth (locus YHR129C, strain ARP1, stronger effect = lower value): 0.939 (inactive)
- normalized growth (locus YHR142W, strain chs7, stronger effect = lower value): 0.75 (active)
- normalized growth (locus YHR200W, strain rpn10, stronger effect = lower value): 0.991 (inactive)
- normalized growth (locus YIL066C, strain RNR3, stronger effect = lower value): 0.934 (inactive)
- normalized growth (locus YIL073C, strain SPO22, stronger effect = lower value): 0.88 (inactive)
- normalized growth (locus YIL125W, strain kgd1, stronger effect = lower value): 1.02 (inactive)
- normalized growth (locus YIR030C, strain dcg1, stronger effect = lower value): 1.01 (inactive)
- normalized growth (locus YJL092W, strain hpr5, stronger effect = lower value): 0.965 (inactive)
- normalized growth (locus YJL095W, strain BCK1 (second series), stronger effect = lower value): 0.99 (inactive)
- normalized growth (locus YJL095W, strain BCK1, stronger effect = lower value): 0.869 (inactive) and 0.946 (inactive)
- normalized growth (locus YJL115W, strain asf1, stronger effect = lower value): 0.954 (inactive)
- normalized growth (locus YJL129C, strain trk1, stronger effect = lower value): 0.923 (inactive)
- normalized growth (locus YJL134W, strain LCB3, stronger effect = lower value): 0.997 (inactive)
- normalized growth (locus YJL154C, strain vps35, stronger effect = lower value): 0.959 (inactive)
- normalized growth (locus YJL164C, strain tpk1, stronger effect = lower value): 0.915 (active)
- normalized growth (locus YJL166W, strain qcr8, stronger effect = lower value): 0.902 (active)
- normalized growth (locus YJL168C, strain set2, stronger effect = lower value): 1.01 (inactive)
- normalized growth (locus YJL187C, strain SWE1 (second series), stronger effect = lower value): 0.946 (inactive)
- normalized growth (locus YJL187C, strain SWE1, stronger effect = lower value): 0.986 (inactive)
- normalized growth (locus YJR043C, strain POL32, stronger effect = lower value): 0.978 (inactive)
- normalized growth (locus YJR066W, strain TOR1, stronger effect = lower value): 0.911 (inactive)
